Bioassay records deposited in PubChem by several laboratories.
Hits are enriched below; roughly 2.2% of the tested compounds scored in any of these assays.
LGR2 antag = blocks bursicon-induced cAMP signaling via Drosophila LGR2 | HEK293 LGR2, CRE-luciferase, bursicon-stimulated, 4 h | inhibition, % at 9.99 µM | 380,000 tested, 0.35% active;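 active = drop in luminescence signal, shown as inhibition above about 50% in the replicate tests, limit read from the data, passing the limit was not always enough; inconclusive = probably only some replicates passing the limit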;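 note: agonist challenge used bursicon conditioned medium at about half maximal strength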
TROY NFkB inh = TROY signaling inhibition; Q293 LMP1-TROYcd NF-kB luciferase reporter, 4 h; inhibition, % at 10 µM; 360,000 tested, 0.98% active; AID 1347056;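 active = compounds whose plate-normalised and pattern-corrected inhibition of the luciferase reporter signal at the single screening dose is 50% or more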
TWEAK Fn14 block = inhibitors of TWEAK-Fn14 interaction signaling; TWEAK-stimulated Fn14 reporter cells, luciferase luminescence, 8 h; inhibition, % at 10 µM; 360,000 tested, 2% active; AID 1159606; in the data active = inhibition above about 50%
HSP90 inh = inhibitors of HSP90 luciferase refolding in rabbit reticulocyte lysate | luciferase refolding luminescence, 3 h | inhibition, % at 5.6 µM | 290,000 tested, 0.91% active | AID 1789;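 active = inhibition above the screen-wide mean plus 3 SD, computed separately per campaign, cut at about 16% in these data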;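 note: 0% = DMSO wells and 100% = 60 µM geldanamycin wells; inhibitors lower the luminescence because luciferase stays unfolded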
* = called active by the depositor; ? = inconclusive; nt = no result given.

SMILES | LGR2 antag | TROY NFkB inh | TWEAK Fn14 block | HSP90 inh
COc1ccc(-c2nc(NC(=O)c3cc(C(C)(C)C)nn3C)sc2C)cc1 | nt | 30.2 | 67.6* | 3.0
O=C(COc1ccccc1)NNc1nc2ccccc2s1 | -2.7 | 85.4* | 70.0* | 14.4
CCOc1ccc(C(=O)Nc2cccc(C)n2)cc1 | nt | 14.7 | 63.5* | 8.5
C[C@H]1CN([C@@H](C)CO)C(=O)Cc2cc(NC(=O)C3CCCCC3)ccc2O[C@H]1CN(C)C(=O)Nc1cccc2ccccc12 | 24.1 | nt | nt | nt
CCS(=O)(=O)N1Cc2ccccc2CC1C(=O)N(C)CC(=O)Nc1cccc(F)c1 (stereo not drawn) | -24.4 | 58.5* | 21.4 | nt
Cc1cc(NC(c2cccnc2)c2c(C)[nH]c3ccccc23)no1 (stereo not drawn) | nt | 9.6 | -13.2 | 16.5*
Cc1ccc(-c2nc(CSCC(=O)N3CCN(c4ccccn4)CC3)c(C)o2)cc1 | -11.5 | 30.6 | 37.8 | -1.9
COc1ccc(-c2nnc(OC)c3ccccc23)cc1 | -13.4 | 21.6 | -16.5 | -1.3
C[C@H]1CN([C@@H](C)CO)S(=O)(=O)c2ccc(C3=CCCCC3)cc2O[C@@H]1CN(C)Cc1ccncc1 | 6.7 | nt | nt | nt
C[C@@H]1CN([C@@H](C)CO)C(=O)CCCn2cc(nn2)CO[C@@H]1CN(C)C(=O)Nc1cccc(F)c1 | 3.6 | nt | nt | nt
CCOC(=O)c1cnc(SC2CC(=O)N(c3ccccc3)C2=O)nc1N (stereo not drawn) | -6.0 | -31.6 | -6.2 | 0.5
COc1ccc(CN(Cc2cc3cc(OC)c(OC)cc3[nH]c2=O)C(=O)NC2CCCCC2)cc1 | nt | 25.4 | 8.6 | -1.2
CS(=O)(=O)c1nc(-c2ccc(F)cc2)cc(C(F)(F)F)n1 | 37.3 | 52.3* | 85.5* | 2.3
COc1ccccc1N1CCN(C(=S)Nc2ccccc2)CC1 | -13.5 | 18.9 | -6.6 | 4.5
C[C@@H]1CN([C@@H](C)CO)C(=O)c2cc(NC(=O)NC3CCCCC3)ccc2O[C@@H](C)CCCCO[C@H]1CN(C)C(=O)Cc1ccccc1 | -9.5 | nt | nt | nt
COc1cccc(C=NNc2nc3ccccc3s2)c1OC | 25.7 | 45.4 | 34.5 | nt
Cc1cccc(C(=O)Nc2ccc3c(c2)nc(C)n3C)c1 | 10.2 | 18.8 | 59.2* | 7.6
COc1ccc(C(=O)Nc2c(-c3ccccc3)nc3ccccn23)c(OC)c1 | -4.4 | 12.3 | 56.0* | 3.5
CC(=O)c1cnc2c(-c3ccc(Cl)cc3)cnn2c1C | nt | -67.3 | 3.7 | -0.5
C[C@@H]1CN([C@H](C)CO)S(=O)(=O)c2ccc(C#CCN(C)C)cc2O[C@H]1CN(C)Cc1cccnc1 | 5.2 | nt | nt | nt
O=C(C[C@@H]1C=C[C@@H](NC(=O)CN2CCOCC2)[C@H](CO)O1)NCCc1ccncc1 | 4.5 | nt | nt | nt
O=C(Nc1cccc2nsnc12)c1ccc(-c2ccc(Br)cc2)o1 | -5.6 | 4.0 | 9.0 | 3.7
COc1ccc2c3c(n(C)c2c1)[C@@H](CO)NCC31CN(C(=O)Nc2ccccc2F)C1 | -11.6 | nt | nt | nt
COc1ccc(NC(=O)c2cc3c(s2)CCC(C)C3)cc1S(=O)(=O)N1CCOCC1 (stereo not drawn) | 22.4 | 51.3* | 79.0* | -6.0
CN(C)S(=O)(=O)N1CCC(Oc2ccc(C(=O)NC3Cc4ccccc4C3)cc2)CC1 | -13.2 | 26.7 | 52.3* | 0.9
SMILES | LGR2 antag | TROY NFkB inh | TWEAK Fn14 block | HSP90 inh
O=S(=O)(Nc1ccc(N=Nc2ccc(O)c3ccccc23)cc1)c1ccccc1 | 12.8 | 37.2 | 44.9 | -0.5
Cc1nn(CCc2nn[nH]n2)c2nc(-c3ccc(Br)cc3)cc(C(F)(F)F)c12 | 10.3 | 52.9* | 32.2 | -3.3
Cc1ccc(C2CC(C(F)(F)F)n3nc(C(=O)NCc4c(C)nn(C)c4C)c(Cl)c3N2)cc1 (stereo not drawn) | nt | 58.1* | 34.1 | 3.0
COc1cccc(S(=O)(=O)N(C)C[C@H]2Oc3ncc(C#CCN(C)C)cc3C(=O)N([C@H](C)CO)C[C@H]2C)c1 | -8.3 | nt | nt | nt
CC(C)C#Cc1ccc([C@@H]2[C@H](CO)N3C(=O)CN(C(=O)NC4CCCCC4)C[C@@H]23)cc1 | -10.1 | nt | nt | nt
CN(C)S(=O)(=O)c1cccc(NC(=O)c2cccc(S(=O)(=O)N3CCc4ccccc43)c2)c1 | 20.9 | 34.7 | 60.3* | nt
COc1ccc(C2=Nn3c(nnc3-c3ccccc3Cl)SC2)cc1OCC1CC1 | 15.3 | 60.7* | 32.4 | nt
NC(=O)c1c(-c2ccc(Cl)cc2Cl)csc1NC(=O)Cc1ccccc1 | 9.7 | 19.8 | 76.1* | -2.4
COc1cccc(N2CCN(CC(=O)Nc3nnc(-c4ccccc4)s3)CC2)c1 | nt | 29.2 | 54.8* | 2.8
C[C@@H]1CN([C@H](C)CO)C(=O)Cc2cc(NC(=O)Nc3ccc4c(c3)OCO4)ccc2O[C@@H]1CN(C)S(=O)(=O)c1cn(C)cn1 | -14.6 | nt | nt | nt
COc1cccc(C#Cc2ccc3c(c2)O[C@H](CN(C)C)[C@@H](C)CN([C@H](C)CO)S3(=O)=O)c1 | 18.3 | nt | nt | nt
C[C@@H]1CN([C@H](C)CO)C(=O)c2cc(C#CCN(C)C)cnc2O[C@@H]1CN(C)Cc1cccc(C(=O)O)c1 | 1.7 | nt | nt | nt
CC(C)C(=O)NC(c1ccc(Cl)cc1Cl)c1ccc2cccnc2c1O (stereo not drawn) | 25.5 | -30.9 | 102.5* | 9.5
CCCCSc1nc(C)cc(SCC(=O)N/N=C/c2cccc(OC)c2O)n1 | ? | nt | 103.5* | 0.3
Cc1nc(NC(=O)c2ccco2)sc1-c1csc(Nc2ccc(Cl)cc2Cl)n1 | -23.1 | -39.1 | 1.6 | 8.7
C[C@H]1CN([C@@H](C)CO)C(=O)Cc2cc(NC(=O)Nc3ccccc3)ccc2O[C@H]1CN(C)C(=O)Nc1ccc2c(c1)OCO2 | -0.9 | nt | nt | nt
COc1ccc(CN2CC3(CN(C(=O)C4CCOCC4)C3)c3c(n(C)c4cc(OC)ccc34)[C@@H]2CO)cc1 | 1.5 | nt | nt | nt
Cc1nn(CC(=O)NC(C)c2ccccc2)c(C)c1[N+](=O)[O-] (stereo not drawn) | 15.9 | 6.3 | 0.8 | -2.9
O=C(C[C@@H]1C[C@H]2c3cc(NC(=O)Nc4ccccc4)ccc3O[C@H]2[C@H](CO)O1)NCc1ccccc1 | -1.3 | nt | nt | nt
O=C(CN(c1ccc(Br)cc1)S(=O)(=O)c1ccc(Cl)c([N+](=O)[O-])c1)NCCc1ccccc1 | 29.0 | 10.1 | -19.1 | -1.6
O=c1cc(N=Nc2ccc(Cl)cc2)[nH]c(=O)[nH]1 | 2.4 | 24.9 | 58.3* | 0.0
O=C(CSc1ncnc2c1oc1ccccc12)Nc1ccccc1C(F)(F)F | 1.9 | 82.4* | 91.5* | -3.5
COc1cccc(NC(=O)N2CCc3nc(NCc4cccc(Oc5ccccc5)c4)ncc3C2)c1 | nt | 17.8 | 54.3* | nt
CCOc1ccc(NC(=S)Nc2ccc(C)c([N+](=O)[O-])c2)cc1 | nt | -16.5 | -7.7 | 16.9*
COc1ccc(-c2csc3ncnc(NCCO)c23)cc1 | 28.4 | 45.1 | 72.5* | -1.2
Cn1c(N=Nc2ccc(N3CCOCC3)cc2)[n+](C)c2ccccc21 | -35.0 | 69.8* | 45.5 | -3.1
Brc1ccccc1OCCCN1CCCCCC1 | 5.5 | -22.6 | 30.8 | -1.2
COc1cc(C)ccc1OCC(=O)OCC(=O)c1[nH]c(C)c(C(C)=O)c1C | 2.7 | -1.2 | -8.8 | nt
O=C(Nc1cccc(C(F)(F)F)c1)c1cccc2c(-c3cccnc3)coc12 | nt | 33.1 | 16.9 | nt
Nc1c(C(=O)O)cnc2c(-c3ccc(Cl)cc3)cnn12 | 2.8 | 14.9 | 67.4* | 1.4
